Results from PubChem BioAssay (NCATS).
Activity calls are given as the source filed them.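 The calls were made as follows: active = compounds whose dose series gives a full or clear partial fitted curve of increased nuclear translocation; inconclusive = weak partial curve or effect only at the top dose; inactive = no dose-dependent translocation response.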
Potency is read from the fitted curve at half-maximal effect.

The compounds below were run against Glucocorticoid receptor (Homo sapiens) (UniProt P04150) (assay: GR-GFP Redistribution (AID 450)). Settings: U2OS GR-GFP nuclear translocation, laser cytometry, 2 h.
Sequence of Glucocorticoid receptor (Homo sapiens) (P04150 whole entry, looked up): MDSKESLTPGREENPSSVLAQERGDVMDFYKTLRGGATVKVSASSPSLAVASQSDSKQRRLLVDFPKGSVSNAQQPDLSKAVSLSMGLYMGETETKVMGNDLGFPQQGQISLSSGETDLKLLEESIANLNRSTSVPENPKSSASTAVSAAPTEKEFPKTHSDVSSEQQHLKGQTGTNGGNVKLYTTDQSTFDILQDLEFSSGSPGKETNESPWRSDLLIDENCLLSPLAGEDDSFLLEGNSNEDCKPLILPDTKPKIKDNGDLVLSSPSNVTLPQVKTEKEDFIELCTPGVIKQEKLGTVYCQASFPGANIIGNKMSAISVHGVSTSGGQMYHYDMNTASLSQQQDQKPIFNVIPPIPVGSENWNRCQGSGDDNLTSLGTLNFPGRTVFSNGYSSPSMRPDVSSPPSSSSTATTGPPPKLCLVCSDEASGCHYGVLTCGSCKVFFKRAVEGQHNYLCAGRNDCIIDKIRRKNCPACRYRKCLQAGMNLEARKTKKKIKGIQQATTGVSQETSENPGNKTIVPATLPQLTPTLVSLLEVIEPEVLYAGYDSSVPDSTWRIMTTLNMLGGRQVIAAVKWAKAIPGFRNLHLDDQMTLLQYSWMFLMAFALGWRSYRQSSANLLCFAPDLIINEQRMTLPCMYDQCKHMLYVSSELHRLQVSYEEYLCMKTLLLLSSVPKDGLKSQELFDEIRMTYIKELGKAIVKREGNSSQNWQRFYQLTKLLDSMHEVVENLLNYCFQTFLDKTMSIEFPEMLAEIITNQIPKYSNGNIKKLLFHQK
Description: NIH Molecular Libraries Screening Centers Network [MLSCN]
NIH Chemical Genomics Center [NCGC]
The glucocorticoid receptor (GR) Redistribution assay (BioImage) enables the visualization of GR cytoplasmic to nuclear translocation by the use of a GR-GFP fusion. GR is normally cytosolic, however ligands such as dexamethasone, cause nuclear translocation where the protein binds to response elements and interacts with various co-factors to modulate transcription. Because both functional agonists and antagonists can induce nuclear translocation, this assay can detect ligands regardless of their effects on gene expression. GR-GFP expressing U20S cells were used here. Dexamethasone was the positive control for translocation and data normalization. Detection of nuclear translocation was performed in 1536-well plates using the Acumen laser scanning plate cytometer (TTP LabTech). Validation of this assay and a detailed protocol have been described.
NCGC Assay Protocol Summary:
GR-GFP U2OS cells were maintained in DMEM with Glutamax and high glucose, 1% v/v penicillin-streptomycin, and 0.5 mg/mL Geneticin. For cell culture, 10% […] fetal bovine serum (FBS) was used (Invitrogen #26140-079). For cell plating 10% dextran, charcoal-stripped FBS (Hyclone SH30068.03) was used. U2OS cells were trypsin treated, suspended in medium, and passed through a 40 um basket filter. The cells were seeded at 600 cells/5 uL/well into clear-bottom black sided 1536-well plates and incubated for approximately 20 hrs, 37degC, 5%, CO2 in a tissue culture incubator. Twenty-three nL of compound was delivered by pin tool and the plates were incubated as above for 2 hrs. The compounds were tested as a 7-point titration ranging from 46 uM to 0.6 nM. The cells were fixed using the Kalypsys Washer/Dispenser station. The fixing protocol involved aspiration of the cell media, addition of 6 uL/well of PBS, aspiration of PBS, addition of 5uL/well of 100% methanol, aspiration of methanol, and addition of 3 uL/well PBS with 1.5 uM propidium iodide (PI). The plates were read by the Acumen Explorer using a 1 x 8 um scan of the whole well area. PI fluorescence triggered the collection of PI and GFP signals. A nuclei population was defined by a 10 to 100 um width and depth filter that eliminated small and large fluorescent particles. Two subpopulations of nuclei were then defined by peak intensity of GFP fluorescence to obtain translocated and untranslocated objects. The number of translocated objects was used for data normalization.
Keywords: NIH Roadmap, MLSCN, MLI, MLSMR, sOGT, qHTS, NCGC
With `COCCn1c(=O)c(-c2cccs2)nc2cnc(Oc3ccccc3)nc21` the Potency was > 9.22 µM (inactive). `Cn1cc(-c2nc3cnc(N4CCNCC4)nc3n(C3CC3)c2=O)c2ccccc21` was tested, and the Potency was > 9.22 µM (inactive). In the case of `N#CCCn1c(=O)c(-c2ccc(Cl)cc2)nc2cnc(N3CCOCC3)nc21`, the Potency is reported as > 9.22 µM (inactive). For `COc1ccc(CNc2nc(-c3cccnc3)nc3ccccc23)c(OC)c1`, the Potency was > 46 µM (inactive). With `N=C(N)c1ccc(N=Nc2c(O)ccc3c2[nH]c2ccccc23)cc1` the Potency was > 46 µM (inactive). `CN(Cc1ccco1)c1ncnc2ccc(-c3cccc(NS(C)(=O)=O)c3)cc12` was tested, and the Potency was > 46 µM (inactive). With `O=c1cnc2cnc(OCc3ccccc3)nc2n1CCc1ccccc1` the Potency was > 9.22 µM (inactive). In the case of `Cc1cccc(CNc2ncncc2-c2ccccc2CN(C)C)c1`, the Potency is reported as > 46 µM (inactive). For `CN(C)c1ccc(-c2cc(N(C)Cc3ccco3)ncn2)cc1`, the Potency was > 46 µM (inactive). `CC1(C)Cc2c(C#N)c(N3CCN(C(=O)c4ccco4)CC3)nc(-c3ccco3)c2CS1` was tested, and the Potency was > 20.6 µM (inactive). In the case of `CCNc1ncc2ncc(=O)n(Cc3ccc(F)cc3)c2n1`, the Potency is reported as > 9.22 µM (inactive). `CN(Cc1ccco1)c1nc(-c2ccccc2C(F)(F)F)nc2ccccc12` was tested, and the Potency was > 46 µM (inactive). With `Cc1nc2cnc(OCc3ccccc3)nc2n(CCc2ccccc2)c1=O` the Potency was > 9.22 µM (inactive). For `COCCn1c(=O)c(CCc2ccccc2)nc2cncnc21`, the Potency was > 9.22 µM (inactive). For `COc1cc2cc(Oc3ccc4ccc(=O)oc4c3)c(=O)oc2cc1O`, the Potency was > 46 µM (inactive). In the case of `CN1CCN(c2ncc3nc(-c4ccccc4)c(=O)n(Cc4cccs4)c3n2)CC1`, the Potency is reported as > 9.22 µM (inactive). `Cc1ccccc1-c1ccc2ncnc(-n3ccnc3)c2c1` was tested, and the Potency was > 46 µM (inactive). For `O=C(/C=N/O)NCCCN1CCOCC1`, the Potency was > 20.6 µM (inactive). `COc1ccccc1-c1nc(NC2CC2)c2ccccc2n1` was tested, and the Potency was > 46 µM (inactive). In the case of `O=c1cc(-c2ccc(O)c(O)c2)oc2cc(O[C@@H]3O[C@@H](CO)[C@@H](O)[C@@H](O)[C@H]3O)cc(O)c12`, the Potency is reported as > 46 µM (inactive). With `COc1ccc2[nH]cc(CCNc3nc(-c4c(C)noc4C)nc4ccccc34)c2c1` the Potency was > 46 µM (inactive). With `CCN(CC)c1ccc2cc(-c3nnc(-c4ccncc4)o3)c(=O)oc2c1` the Potency was 3.51 µM (active). With `COc1ncc2nc(-c3ccccc3)c(=O)n(Cc3cccs3)c2n1` the Potency was > 9.22 µM (inactive). `COc1cccc(-c2cncnc2NCc2ccccc2OC)c1` was tested, and the Potency was > 46 µM (inactive). For `Cc1noc(C)c1-c1nc(N2CCN(C)CC2)c2ccccc2n1`, the Potency was > 46 µM (inactive). `CN1CCN(c2ncnc3ccc(-c4cccc(C#N)c4)cc23)CC1` was tested, and the Potency was > 46 µM (inactive). In the case of `Cc1cccc(CNc2ncncc2-c2ccccc2C)c1`, the Potency is reported as > 46 µM (inactive). For `c1ccc(NN(Cc2cnccn2)c2ccccc2)cc1`, the Potency was > 46 µM (inactive). With `COc1ccc2[nH]cc(CCNc3ncnc4ccc(-c5cccc(C#N)c5)cc34)c2c1` the Potency was > 46 µM (inactive). `O=c1c(CCc2ccccc2)nc2cnc(N3CCNCC3)nc2n1-c1ccccc1` was tested, and the Potency was > 9.22 µM (inactive). In the case of `COc1ccc(-c2nc3cnc(N4CCOCC4)nc3n(-c3ccc(OC)cc3)c2=O)cc1`, the Potency is reported as > 9.22 µM (inactive). For `CN(C)c1nc(-c2cccc(C#N)c2)nc2ccccc12`, the Potency was > 46 µM (inactive). `c1cn(-c2ncnc3ccc(-c4ccoc4)cc23)cn1` was tested, and the Potency was > 46 µM (inactive). `COc1ccccc1-c1nccc(N2CCN(C)CC2)n1` was tested, and the Potency was > 46 µM (inactive). `COc1ccc2[nH]cc(CCNc3ncncc3-c3ccccc3C)c2c1` was tested, and the Potency was > 46 µM (inactive). For `COc1cccc(-c2ccc3ncnc(NCc4ccc(OC)cc4OC)c3c2)c1`, the Potency was > 46 µM (inactive). For `COc1cccc(-c2nc(N(C)C)c3ccccc3n2)c1`, the Potency was > 46 µM (inactive). `CN(C)c1ncc2nc(CCc3ccccc3)c(=O)n(Cc3cccs3)c2n1` was tested, and the Potency was > 9.22 µM (inactive). For `COc1ncc2nc(-c3ccccc3)c(=O)n(CCc3ccccc3)c2n1`, the Potency was > 9.22 µM (inactive). For `COCCn1c(N)c(C(=O)NCC2CCCO2)c2nc3ccccc3nc21` (stereo not given), the Potency was > 20.6 µM (inactive).
